The first assay addresses Serine/threonine-protein kinase PLK2 (Homo sapiens) (UniProt Q9NYY3). Conditions: at 10 µM.
Chain of Serine/threonine-protein kinase PLK2 (Homo sapiens) (Q9NYY3 whole entry, looked up): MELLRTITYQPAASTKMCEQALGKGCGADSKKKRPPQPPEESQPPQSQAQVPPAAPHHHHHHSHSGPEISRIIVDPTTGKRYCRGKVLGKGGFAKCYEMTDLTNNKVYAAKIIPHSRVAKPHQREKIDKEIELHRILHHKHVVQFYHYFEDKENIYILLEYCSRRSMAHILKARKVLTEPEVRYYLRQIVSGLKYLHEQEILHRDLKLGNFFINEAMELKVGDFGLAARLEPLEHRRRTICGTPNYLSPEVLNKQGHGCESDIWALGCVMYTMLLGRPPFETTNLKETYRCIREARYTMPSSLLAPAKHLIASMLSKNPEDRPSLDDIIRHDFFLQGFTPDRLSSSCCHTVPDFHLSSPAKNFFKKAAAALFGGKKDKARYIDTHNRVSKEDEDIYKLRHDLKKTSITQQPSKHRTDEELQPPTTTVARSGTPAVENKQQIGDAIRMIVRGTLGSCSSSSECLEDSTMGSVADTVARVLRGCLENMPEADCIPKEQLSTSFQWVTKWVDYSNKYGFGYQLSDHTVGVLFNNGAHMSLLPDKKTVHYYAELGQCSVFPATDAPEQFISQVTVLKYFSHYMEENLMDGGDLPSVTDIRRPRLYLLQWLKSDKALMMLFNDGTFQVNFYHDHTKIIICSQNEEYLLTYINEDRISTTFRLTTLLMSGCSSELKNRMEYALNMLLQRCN
On to `O=C1C(Cl)=C(N2C(=O)CCC2=O)C(=O)c2ccccc21`, for which the residual activity (commonly the signal under treatment as a percentage of the control signal) is 90%.

Turning to `COc1cc2ncnc(Nc3cccc(Cl)c3)c2cc1OC`, the residual activity came out at 82%.

`COc1cc2nccc(Oc3ccc(NC(=O)Nc4cc(C)on4)c(Cl)c3)c2cc1OC`: the residual activity worked out at 98%.

Turning to `NC(=O)c1ccc(-c2nc(-c3ccc4c(c3)OCCO4)c(-c3ccccn3)[nH]2)cc1`, the residual activity is 100%.

Take `O=C1Cc2c([nH]c3ccc(Br)cc23)-c2ccccc2N1`: the residual activity amounted to 91%.

In the case of `Oc1cccc(-c2nc(N3CCOCC3)c3oc4ncccc4c3n2)c1`, the residual activity came to 98%.

In the case of `O=C1Nc2ccccc2/C1=C\c1c(Cl)[nH]c2ccccc12`, the residual activity was found to be 80%.

Take `O=C(NC(NC(=S)Nc1ccc(F)c([N+](=O)[O-])c1)C(Cl)(Cl)Cl)C(c1ccccc1)c1ccccc1` (stereo not drawn): the residual activity is 87%.

As to `Nc1ncnc2c1cnn2-c1ccccc1`, the residual activity came to 97%.

Consider `N#C/C(=C1/Nc2ccccc2S1)c1ccnc(NCCc2cccnc2)n1`, for which the residual activity was 71%.

On to `O=C(CCCc1ccc(-c2ccccc2F)cc1)Nc1ccc(O)cc1`, for which the residual activity was found to be 106%.

The next assay deals with Tyrosine-protein kinase SYK (Homo sapiens) (UniProt P43405). Conditions: at 1 µM.
As for `CC(C)N(CCC(=O)c1ccc2ccccc2c1)Cc1ccccc1`, the residual activity was determined as 127%.

`COc1ccc(COc2ccc(Cc3cnc(N)nc3N)cc2OC)cc1`: the residual activity is 118%.

For the compound `O=C1C(Cl)=C(N2C(=O)CCC2=O)C(=O)c2ccccc21`, the residual activity amounted to 100%.

Take `COc1cc2ncnc(Nc3cccc(Cl)c3)c2cc1OC`: the residual activity was determined as 121%.

As for `COc1ccc(-c2cnc3c(-c4ccsc4)cnn3c2)cc1`, the residual activity came to 127%.

As to `O=C1NC(=O)C(c2cn(CCCn3ccnc3)c3ccccc23)=C1Nc1ccccc1`, the residual activity worked out at 105%.

With `Cn1c2ccccc2c2c3c(c4c5ccccc5n(CCC#N)c4c21)CNC3=O`, the residual activity was 3%.

With `O=C(Nc1nc2ccccc2n1CCN1CCOCC1)c1cccc([N+](=O)[O-])c1`, the residual activity was determined as 123%.

With `O=C1Cc2c([nH]c3ccc(Br)cc23)-c2ccccc2N1`, the residual activity came to 72%.

For `Oc1cccc(-c2nc(N3CCOCC3)c3oc4ncccc4c3n2)c1`, the residual activity turned out to be 131%.

On to `NCCNc1ncc(C(N)=O)c(Nc2cccc(C(F)(F)F)c2)n1`, for which the residual activity amounted to 6%.

`O=C1NC(=O)C(c2cn(CCCO)c3ncccc23)=C1c1cnccn1`: the residual activity is 93%.

As to `O=C(c1ccccc1)c1ccc(N2CCOCC2)cc1O`, the residual activity is 124%.

In the case of `c1ccc(-c2cnc(Nc3ccc(OCCN4CCCC4)cc3)s2)cc1`, the residual activity was 129%.

As to `O=c1c(-c2ccc(F)cc2)c(-c2ccncc2)[nH]n1-c1ccc(Cl)cc1`, the residual activity is 41%.

As to `O=C(CCCc1ccc(-c2ccccc2F)cc1)Nc1ccc(O)cc1`, the residual activity is 100%.

Turning to `CN(C)S(=O)(=O)c1ccc2c(c1)/C(=C/c1cc3c([nH]1)CCCC3)C(=O)N2`, the residual activity was determined as 97%.

The record behind these values is ChEMBL document CHEMBL2218924, “A broad activity screen in support of a chemogenomic map for kinase signalling research and drug discovery” (Biochem J, 2013).
